We go through seven molecules from PubChem BioAssay.

Assay [1] is described as follows: growth inhibition of DIPG glioma cells, dose response, cell-based, SU-DIPG-XVII, MIPE5.0, CellTiter-Glo, qHTS (AID 1347060; cut-off not given, nearly all actives have AC50 up to about 26 µM;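 on AC50: cells exposed to compound for 48 hours before viability readout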). As to conditions: SU-DIPG-XVII viability, CellTiter-Glo ATP luminescence.
Assay [2] is described as follows: growth inhibition of DIPG glioma cells, dose response, cell-based, SU-DIPG-XIII, MIPE5.0, CellTiter-Glo, qHTS (AID 1347064; cut-off not given, nearly all actives have AC50 up to about 23 µM;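 on AC50: cells exposed to compound for 48 hours before the viability read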). The conditions noted are these: SU-DIPG-XIII viability, CellTiter-Glo ATP luminescence.
The nature of assay [3]: viability loss in pontine glioma line – cell-based, SU-DIPG-XXV, MIPE5.0, CellTiter-Glo, qHTS, dose response (AID 1347065; cut-off not given, nearly all actives have AC50 up to about 26 µM;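 further: cells exposed to compound for 48 hours before ATP readout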). The conditions noted are these: CellTiter-Glo ATP luminescence.
A short description of assay [4]: growth inhibition of DIPG glioma cells, dose response, cell-based, SU-DIPG-IV, MIPE4.0, CellTiter-Glo, qHTS (AID 1347063; cut-off not given, nearly all actives have AC50 up to about 30 µM;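 further: compound exposure lasted 48 hours before the viability readout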). As to conditions: SU-DIPG-IV viability, CellTiter-Glo ATP luminescence. Background: ATP-based viability assays read luminescence as a measure of living cells.
Assay [5] in a line: sensitizers of A549 cells to miR-34 induction, primary screen, imaging, A549 dox-inducible miR-34, nuclei and caspase counts (AID 1347080;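 active means compounds whose cell count with miR-34 switched on is under 0.7 times the count with it off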). The conditions noted are these: A549 miR-34 inducible, Hoechst nuclei count, 48 h.
Assay [6] can be described thus: survival rescue of mitochondrial mutant cells in low glucose, primary screen, MELAS cybrids, Rieske KO mouse fibroblasts, CellTiter-Glo (AID 1508586;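 active means mean z-score across replicates of 1.96 or higher in either the MELAS or the Rieske mutant cell line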;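 further: z relative to plate mean and SD of compound and empty wells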).
Assay [7] in a line: SU-DIPG-XXV glioma cell viability, MIPE5.0 library, qHTS (AID 1347068; cut-off not given, nearly all actives have IC50 up to about 30 µM). A general note: Quantitative high-throughput screening tests each substance at several concentrations.
A short description of assay [8]: modifiers of HSF1 nuclear foci, imaging, Selleck Cancer Library (AID 1347162; in the data active means plate-normalised HSF1 focus index below about 0.46). The conditions noted are these: human cells, at 10 µM; SSMD: measured here: HSF1 foci SSMD mean; cell count: measured here: cell number; plate-normalised HSF1 focus index: stronger effect = lower value.
A short description of assay [9]: SU-DIPG-VI glioma cell viability, MIPE4.0 library, CellTiter-Glo luminescence, qHTS (AID 1347066; cut-off not given, nearly all actives have AC50 up to about 30 µM;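 further: cells exposed to compound for 48 hours before readout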). The conditions noted are these: CellTiter-Glo ATP luminescence.
Assay [10] in a line: JHH-DIPG-1 glioma cell viability, MIPE5.0 library, CellTiter-Glo luminescence, qHTS (AID 1347067; cut-off not given, nearly all actives have AC50 up to about 26 µM;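 further: cells exposed to compound for 48 hours before readout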). As to conditions: JHH-DIPG-1 glioma viability, CellTiter-Glo ATP luminescence.
A short description of assay [11]: ovarian cancer cell viability with rucaparib, profiling panel, oncology-focused library, rucaparib conditional (AID 1508598). The conditions noted are these: patient-derived ovarian cancer cells, CellTiter-Glo viability, 144 h, stronger effect = lower value.
[12] abbreviates: stronger effect = lower value, cell number ratio, induced over uninduced.
[13] abbreviates: measured here: relative caspase fold change +Dox/-Dox.
The mark [14] stands for this setting: measured here: total cells with miR-34 induction, stronger effect = lower value.
The mark [15] stands for this setting: measured here: total cells without miR-34 induction.
Where [16] appears, read: MELAS cybrid survival, CellTiter-Glo 48 h, stronger effect = higher value.
[17] abbreviates: Rieske KO mouse fibroblast survival, CellTiter-Glo 72 h.

Several values for one entry are separate records, joined by “and”; a condition that tells them apart may be missing. Identical values can stand only once. Records with an inconclusive call do not appear. Activity calls are given as the source filed them.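 How the source made its calls, unless noted: active means normalized viability below 100% at a tested concentration; inactive means the rest.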

Consider `Cc1nc([C@](C)(O)CO)sc1-c1cnc(N)c(O[C@H](C)c2cc(F)ccc2-n2nccn2)c1`, for which the AC50 was 8.33 µM (active) in assay [1], 1.48 µM (active) in assay [2] and 2.63 µM (active) in assay [3].

Regarding `COc1cc2ncnc(Nc3cccc(Cl)c3)c2cc1OC`, the results for the AC50 in assay [1], in assay [4] and in [3] were 13.2 µM (active), 18.7 µM (active) and 20.9 µM (active), respectively. Also, the fold change in assay [5] (setting [12]) is 1.29 (inactive) and 1.02 (inactive) and 0.9 (inactive); in assay [5] (setting [13]) it was 0.693 and 0.941 and 0.779. Further, the cell count is 2650 and 1830 and 6990 in [5] (setting [14]); 2060 and 1800 and 7760 in assay [5] (setting [15]). In addition, the z-score in [6] (setting [16]) was -0.433 (inactive); in assay [6] (setting [17]), 0.126.

On to `O=C(Nc1nc2cccc(-c3ccc(CN4CCS(=O)(=O)CC4)cc3)n2n1)C1CC1`, for which the AC50 is 14.8 µM (active) in assay [1], 29.6 µM (active) in [4] and 9.34 µM (active) in [3]. The figures for the fold change in assay [5] (setting [12]) and in assay [5] (setting [13]) were 0.924 (inactive) and 0.426, respectively. The cell count in assay [5] (setting [14]) was found to be 6290; in assay [5] (setting [15]), 6810. The z-score was -0.57 (inactive) in assay [6] (setting [16]) and -1.33 in assay [6] (setting [17]).

As to `OCCn1cc(-c2ccc3c(c2)CC/C3=N\O)c(-c2ccncc2)n1`, the AC50 in assay [1] is 14.8 µM (active). In addition, the result in assay [4] was inactive. In addition, the molecule was classed as inactive in assay [7]. In addition, in assay [8], the SSMD came out at 1.73, the cell count was 6750 and the plate-normalised HSF1 focus index is 1.09 (inactive).

With `Cc1ccc(C(=O)OCc2ccc([C@@H](CN)C(=O)Nc3ccc4cnccc4c3)cc2)c(C)c1`, the AC50 in [1] was 12.9 µM (active); in [2] it was 14.4 µM (active); in assay [3], 9.1 µM (active).

In the case of `CNc1nc(Nc2ccc(C(=O)N3CCOCC3)cc2OC)ncc1Cl`, the result in assay [1], in assay [4], in assay [2], in assay [9] and in [7] was inactive.

As to `Nc1ccn([C@@H]2O[C@H](CO)[C@@H](O)C2(F)F)c(=O)n1`, the AC50 in assay [1] is 0.0186 µM (active); in assay [4], 0.526 µM (active). Further, the result in [9], in assay [10] and in assay [7] was inactive. In addition, the results for the fold change in assay [5] (setting [12]) and in [5] (setting [13]) were 0.809 (inactive) and 2.54, respectively. For the same molecule, the cell count in [5] (setting [14]) is 2200; in assay [5] (setting [15]), 2720. For the same molecule, the z-score in [6] (setting [16]) is 0.323 and -0.775; in [6] (setting [17]), 10.5 and 7.93. The viability was 107% (inactive) in assay [11] (at 0.000305 µM, OCI-C5x cells, with rucaparib 10 µM, 100% = cells with rucaparib alone); 87.2% (active) in assay [11] (at 0.000305 µM, OCI-C5x cells, without rucaparib); 74.1% (active) in [11] (at 0.000305 µM, OCI-P5x cells, with rucaparib 20 µM, 100% = cells with rucaparib alone); 32.9% (active) in assay [11] (at 0.000305 µM, OCI-P5x cells, without rucaparib); 90.4% (active) in assay [11] (at 0.00122 µM, OCI-C5x cells, with rucaparib 10 µM, 100% = cells with rucaparib alone); 93.9% (active) in assay [11] (at 0.00122 µM, OCI-C5x cells, without rucaparib). Further, the viability is 55.8% (active) in [11] (at 0.00122 µM, OCI-P5x cells, with rucaparib 20 µM, 100% = cells with rucaparib alone); 27% (active) in [11] (at 0.00122 µM, OCI-P5x cells, without rucaparib); 81% (active) in assay [11] (at 0.00488 µM, OCI-C5x cells, with rucaparib 10 µM, 100% = cells with rucaparib alone); 80% (active) in [11] (at 0.00488 µM, OCI-C5x cells, without rucaparib); 57.2% (active) in [11] (at 0.00488 µM, OCI-P5x cells, with rucaparib 20 µM, 100% = cells with rucaparib alone); 22.9% (active) in [11] (at 0.00488 µM, OCI-P5x cells, without rucaparib). In addition, the viability in assay [11] (at 0.0195 µM, OCI-C5x cells, with rucaparib 10 µM, 100% = cells with rucaparib alone) is 69.2% (active); in assay [11] (at 0.0195 µM, OCI-C5x cells, without rucaparib) it was 58.3% (active); in assay [11] (at 0.0195 µM, OCI-P5x cells, with rucaparib 20 µM, 100% = cells with rucaparib alone), 47.3% (active); in assay [11] (at 0.0195 µM, OCI-P5x cells, without rucaparib) it was 22% (active); in [11] (at 0.0781 µM, OCI-C5x cells, with rucaparib 10 µM, 100% = cells with rucaparib alone) it was 56.5% (active); in assay [11] (at 0.0781 µM, OCI-C5x cells, without rucaparib) it was 47.8% (active). Moreover, the viability in [11] (at 0.0781 µM, OCI-P5x cells, with rucaparib 20 µM, 100% = cells with rucaparib alone) is 50.9% (active); in [11] (at 0.0781 µM, OCI-P5x cells, without rucaparib) it was 25.3% (active); in assay [11] (at 0.313 µM, OCI-C5x cells, with rucaparib 10 µM, 100% = cells with rucaparib alone), 36.8% (active); in assay [11] (at 0.313 µM, OCI-C5x cells, without rucaparib), 35.1% (active); in [11] (at 0.313 µM, OCI-P5x cells, with rucaparib 20 µM, 100% = cells with rucaparib alone), 58.9% (active); in assay [11] (at 0.313 µM, OCI-P5x cells, without rucaparib), 22.7% (active). Further, the viability in assay [11] (at 1.25 µM, OCI-C5x cells, with rucaparib 10 µM, 100% = cells with rucaparib alone) is 33.1% (active); in assay [11] (at 1.25 µM, OCI-C5x cells, without rucaparib), 30.2% (active); in assay [11] (at 1.25 µM, OCI-P5x cells, with rucaparib 20 µM, 100% = cells with rucaparib alone) it was 53.9% (active); in [11] (at 1.25 µM, OCI-P5x cells, without rucaparib), 25.7% (active); in assay [11] (at 5 µM, OCI-C5x cells, with rucaparib 10 µM, 100% = cells with rucaparib alone), 14.3% (active); in assay [11] (at 5 µM, OCI-C5x cells, without rucaparib), 14.2% (active). Further, the viability in assay [11] (at 5 µM, OCI-P5x cells, with rucaparib 20 µM, 100% = cells with rucaparib alone) is 42.3% (active); in assay [11] (at 5 µM, OCI-P5x cells, without rucaparib) it was 17.7% (active).

By AC50 is commonly meant the concentration at which the activity in the assay is half-maximal. As a reminder, the viability is a read-out of living cells in per cent, often relative to untreated cells.
